Assay outcomes: PubChem, several laboratories
Only some compounds are listed: those with a hit (about 2% of all), similar ones and a draw of the others.
MCL1 BIM primary: inhibitors of human MCL1 binding to BIM-BH3 peptide; Q07820; GST-MCL1 / FITC-Bim-BH3 fluorescence polarization; inhibition, % at 10.9 µM; 0.68% of 320,000 active; AID 2057;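 active = inhibition above the mean inhibition of all tested compounds plus 3 SD, set per campaign, cut at about 40% in these data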;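 also: 0% = DMSO wells and 100% = unlabeled Bim-BH3 peptide control; higher means more loss of mP so more displacement of Bim peptide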
Target sequence (Q07820 whole entry, looked up): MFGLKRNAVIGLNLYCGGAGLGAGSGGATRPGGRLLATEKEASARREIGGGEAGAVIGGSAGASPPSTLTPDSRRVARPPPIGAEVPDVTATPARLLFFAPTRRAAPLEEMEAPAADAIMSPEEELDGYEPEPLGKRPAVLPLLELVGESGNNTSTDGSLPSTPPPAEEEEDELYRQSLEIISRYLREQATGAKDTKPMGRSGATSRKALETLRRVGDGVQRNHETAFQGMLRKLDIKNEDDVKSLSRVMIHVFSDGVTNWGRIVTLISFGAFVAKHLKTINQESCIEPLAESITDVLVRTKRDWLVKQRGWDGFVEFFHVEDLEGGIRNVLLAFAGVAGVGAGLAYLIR
Mcl1-Bid inh: disrupts binding of human Mcl-1 to Bid peptide | TR-FRET Mcl-1/Bid-Dy647 peptide binding, 1536-well | 0.97% of 220,000 active | inhibition, % at 21.7 µM | Q07820;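 active = compounds that cut the binding signal by more than half at the single screening dose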;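 also: His-tagged Mcl-1 with europium anti-His antibody binding Bid BH3 peptide; 0% = Mcl-1 plus peptide wells and 100% = peptide-only wells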
Bim-Mcl-1: inhibitors of Bim-Mcl-1 interaction, human; inhibition, % at 10 µM; Bead-based flow cytometry, Bim peptide-Mcl-1 binding; 0.1% of 190,000 active; Q07820; in the data active = inhibition above about 40%;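 also: 0% = no compound tracer wells and 100% = peptide blocker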
Mcl1-Noxa inh: Mcl-1/Noxa interaction inhibition. Q07820. TR-FRET Mcl-1/Noxa peptide binding, 2 h. inhibition, % at 21.7 µM. 1.5% of 220,000 active;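 active = compounds that cut the protein-peptide binding signal by more than 50% relative to plate controls in a single-dose test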;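 also: His-tagged Mcl-1 with rhodamine Noxa BH3 peptide and terbium anti-His antibody; 0% = Mcl-1 plus Noxa peptide wells and 100% = peptide-only wells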
Starred values were filed as active, the others as inactive; / = no result shown.

SMILES | MCL1 BIM primary | Mcl1-Bid inh | Bim-Mcl-1 | Mcl1-Noxa inh
Nc1cc([N+](=O)[O-])ccc1Nc1ccc(O)cc1 | 24 | -234 | / | 72*
Cc1ccc(C(=O)OCC(=O)Nc2ccc(N(C)C)cc2)cc1NC(=O)c1ccco1 | -6 | -50 | 0 | 79*
Cc1cc(C)nc(N/N=C/c2cccc(Cl)c2)n1 | 7 | -26 | -1 | 7
CC(C)c1nnc(NC(=O)CSc2ncn[nH]2)s1 | 10 | -3 | -9 | 53*
O=C(O)CCc1cc(I)c(Oc2ccc(O)c(I)c2)c(I)c1 | / | 27 | / | 69*
Cc1ccc(C2NC(=O)NC(O)(C(F)(F)F)C2C(=O)c2ccccc2)o1 (stereo unspecified) | 5 | -6 | 13 | -14
CCOC(=O)N1CCN(C(=O)c2ccc(SC)cc2OC)CC1 | 7 | -16 | -1 | 6
Cc1ccc(-c2nc(N/N=C/c3cccc([N+](=O)[O-])c3)c3ccccc3n2)cc1 | 8 | 60* | -2 | 54*
Clc1ccccc1CN1CCC(Cc2ccccc2)CC1 | 2 | 54* | -3 | 20
CC12CC(NC(=O)N1CCc1ccccc1)c1cc(Cl)ccc1O2 (stereo unspecified) | -1 | 4 | -6 | 18
O=C(Nc1nonc1NC(=O)c1cccs1)c1cccs1 | -3 | -18 | 0 | -6
CCOc1cc(N2CCOCC2)c(OCC)cc1NC(=O)CCC1CCCC1 | 1 | -68 | -4 | 14
O=C(NCc1ccc2c(c1)OCO2)C1CCCN1C(=O)Nc1ccc(Cl)cc1 (stereo unspecified) | -1 | / | / | /
O=C(NCC1CCCO1)c1ccc(NC(=O)c2cccc([N+](=O)[O-])c2)cc1 (stereo unspecified) | 6 | / | / | /
CCOc1ccc(NC(=O)C(c2ccccn2)N(C(=O)CCl)c2ccc(OCC)cc2)cc1 (stereo unspecified) | 6 | -20 | -4 | 4
O=[N+]([O-])c1cc(S(=O)(=O)C(F)(F)F)ccc1Sc1nc2ccccc2s1 | 5 | -24 | 1 | -6
O=C1NC(c2ccc(-c3ccccc3[N+](=O)[O-])o2)C(C(=O)c2ccc(F)cc2)C(O)(C(F)(F)F)N1 (stereo unspecified) | 0 | -3 | -2 | 55*
O=C1c2ccccc2C(=O)N1c1cccc(-c2csc(Nc3ccc4c(c3)OCO4)n2)c1 | 53* | 38 | 1 | 62*
Nc1cccc(C(=O)N/N=C/c2ccsc2)c1 | 5 | -38 | 0 | 22
CCN=C1SC(C(=O)Nc2ccc(OC)cc2)CC(=O)N1CC (stereo unspecified) | 5 | -19 | 0 | 64*
Cc1ccc(C)c(NC(=O)Nc2ccc3c(c2)OCO3)c1 | 1 | / | / | /
CC(C)Cn1c(N)c(C(=O)COC(=O)C2CC(=O)N(Cc3ccccc3Cl)C2)c(=O)n(C)c1=O (stereo unspecified) | -2 | 8 | -1 | 6
Cc1c(CCC(=O)NC2CC2)c(=O)oc2cc(O)ccc12 | 5 | / | / | /
CC1(C)COC(Cn2c3ccccc3c3ccccc32)O1 (stereo unspecified) | 9 | -22 | / | -7
C/C(=N\NC(=O)CSc1nc(C)[nH]c1[N+](=O)[O-])c1ccc(F)cc1 | -6 | -7 | / | 3
SMILES | MCL1 BIM primary | Mcl1-Bid inh | Bim-Mcl-1 | Mcl1-Noxa inh
CCOc1cc(/C=C(/C#N)c2ccc(F)cc2)ccc1OCc1ccc(C(=O)O)o1 | 0 | 26 | -6 | 9
COc1ccccc1/C=C/C=N/NC(=O)c1cc(-c2ccco2)[nH]n1 | 23 | -37 | / | 62*
Cc1ccc(NC(=O)Nc2sc(=S)n(C)c2C)cc1 | 6 | -22 | 0 | 54*
CCOC(=O)c1c(NC(=O)C(=O)N/N=C/c2ccc(O)c(OC)c2)sc2c1CCCCC2 | 5 | -21 | 0 | 17
COc1ccc(C(=O)/C=C/c2cc(OC)c(O)c(OC)c2)c(F)c1 | 15 | 7 | -2 | 55*
O=c1c2c(nc3cc(-c4ccc(F)cc4)[nH]n13)CCCC2 | 9 | -24 | 0 | 52*
Cc1ccc(S(=O)(=O)N2CCOCC2)cc1C(=O)O | 4 | 1 | -1 | 11
O=C(Nc1ccccc1N1CCCC1)c1ccc([N+](=O)[O-])o1 | 8 | / | / | /
CCC1(CC)NC(=O)N(CC(=O)Nc2sc3c(c2C(N)=O)CCC3)C1=O | 17 | -17 | 0 | 73*
CC(C)(C)c1ccc(COn2ccnc2)cc1 | 3 | -4 | -1 | 1
O=C(CNC(=S)N(Cc1ccccc1F)C1CCCCC1)NCC1CCCO1 (stereo unspecified) | 10 | -38 | 1 | -14
O=C(CSc1nc2scc(-c3ccco3)c2c(=O)n1-c1ccccc1)NCC1CCCO1 (stereo unspecified) | 3 | 3 | -1 | 56*
CC(C)(C)NC(=O)CSc1nnc(-c2ccccc2)c(-c2ccccc2)n1 | -7 | / | / | /
Cc1ccc(-c2ccc(=O)n(CC(=O)NCCC(C)C)n2)cc1 | 2 | / | / | /
O=C1CCCc2oc3c(cc(NS(=O)(=O)c4ccc5c6c(cccc46)C(=O)N5)c4ccccc43)c21 | 6 | -76 | / | 61*
CCN(CC)c1ccc(/C=C(\C#N)C(N)=O)cc1 | / | -13 | 0 | 7
COC(=O)c1ccc(-c2nc3cc(Cl)c(N)cc3s2)cc1 | 1 | 91* | 0 | 0
COc1ccc(OCCOCCN2CCc3ccccc3C2)cc1 | -1 | 62* | 4 | 15
COc1ccc(NC(=S)Nc2ccc3nccnc3c2)cc1 | 7 | -53 | -1 | 52*
Cc1ccnc(NC(=O)Cn2c(=O)oc3ccccc32)c1 | 1 | / | / | /
CCN(CC)C(=O)C1CCCN(Cc2cccc(F)c2)C1 (stereo unspecified) | 7 | 64* | -3 | 34
CC1(C)Oc2ccc3ccc(=O)oc3c2[C@H](O)[C@H]1O | 2 | / | / | /
Cc1ccc(NC(=O)CSCC(=O)N2CCN(C(=O)c3ccco3)CC2)cc1 | 0 | / | / | /
CC(C)c1ccc(S(=O)(=O)/N=C2/C=CC(=O)c3ccccc32)cc1 | / | 0 | 0 | 78*
Cc1ccc(Cl)c(OCCCCN(C)Cc2ccccc2)c1 | -3 | 52* | -4 | 16
SMILES | MCL1 BIM primary | Mcl1-Bid inh | Bim-Mcl-1 | Mcl1-Noxa inh
COc1cc(-c2nc(-c3ccc4c(c3)-c3ccccc3S4(=O)=O)c(-c3ccccc3)[nH]2)cc(OC)c1O | 8 | 10 | 2 | 58*
NNC(=O)COc1ccccc1F | -8 | 3 | 47* | 9
CCCOc1ccc(OCCCCNC(C)CC)cc1 (stereo unspecified) | 8 | 60* | -2 | 28
CCC(CC)C(=O)Oc1c(Sc2ccccc2[N+](=O)[O-])c(C)nn1C(C)(C)C | 7 | 91* | -3 | -7
COc1cccc(N2CCN(S(=O)(=O)c3ccc(-n4cnnn4)cc3)CC2)c1 | -1 | / | / | /
CCOC(=O)c1[nH]cnc1C(=O)Nc1ccc(F)cc1 | 7 | -21 | -2 | 16
NC(=NC1CCCCC1)NS(=O)(=O)c1ccccc1 | 3 | / | / | /
Cc1ccc(Cl)c(OCCCN(C)Cc2ccccc2)c1 | 1 | 77* | / | 18
CCOC(=O)c1c(NC(=O)CSC(=S)N2CCOCC2)sc(C)c1C | -2 | -59 | -12 | -3
CCNc1nc(NCC)nc(OCC(=O)O)n1 | -3 | 6 | / | -2
COc1ccc(-n2c(=O)cc(N3CCOCC3)[nH]c2=O)cc1 | 4 | 92* | -3 | 10
